GAA glycogen mod: GAA glycogen-cleavage inhibition or activation. P10253. recombinant GAA, glycogen substrate, Amplex Red glucose oxidase fluorescence. Potency, µM (doses to about 76.4 µM), hits mostly inhibitors. actives 0.38% (n = 300,000). AID 2100;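 note: the screen sought inhibitors and activators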
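qHTS, 1536-well; enzyme 4 nM final; cpd up to 77 uM; substrate bovine liver glycogen 30 ug; 50 mM citrate/phosphate pH 5.0, 0.01% Tween-20; 37 C, 40 min; Amplex Red detection 45 min RT; Hill fit → AC50.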
aGal spleen mod: alpha-galactosidase A (human) modulation | P06280 | human spleen homogenate, 4MU-alpha-Gal fluorescence, 40 min | Potency, µM (highest dose often 80 µM), actives largely listed as inhibitors | actives 0.008% (n = 240,000) | AID 2107
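Human spleen homogenate (1 ug) as enzyme source, 4-methylumbelliferyl-alpha-D-galactopyranoside 1 mM final, citrate/phosphate pH 5.0 with 0.01% Tween-20. Compounds 40 min at 37C, NaOH/glycine stop; fluorescence Ex 365/Em 440, Hill-fit AC50.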
GAA spleen mod: inhibits or activates alpha-glucosidase in human spleen homogenate; P10253; human spleen homogenate, 4-MU-alpha-glucoside fluorescence; Potency, µM (series often up to 79.9 µM), actives largely listed as inhibitors; actives 0.006% (n = 240,000)
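Human spleen homogenate (1 ug) incubated with compounds and 1 mM 4-methylumbelliferyl-alpha-D-glucopyranoside in pH 5.0 citrate/phosphate buffer, 37 C, 40 min. Stopped at pH 10; 4-MU fluorescence (Ex 365/Em 440 nm); AC50 by Hill fit.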
N370S GC: N370S glucocerebrosidase modulation, Gaucher chaperone candidate. N370S GC spleen homogenate, 4MU-glucoside fluorescence. Potency, µM (top dose mostly 59.4 µM), hits mostly inhibitors. actives 0.092% (n = 330,000). AID 2101
GLA inh pH 4.5: alpha-galactosidase A (human) inhibition, pH 4.5; P06280; purified enzyme, 4-MU-alpha-Gal fluorescence, pH 4.5; activity change, negative = inhibition, % at 105 µM; 230,000 tested, under 10 active
Target sequence (P06280 whole entry, looked up): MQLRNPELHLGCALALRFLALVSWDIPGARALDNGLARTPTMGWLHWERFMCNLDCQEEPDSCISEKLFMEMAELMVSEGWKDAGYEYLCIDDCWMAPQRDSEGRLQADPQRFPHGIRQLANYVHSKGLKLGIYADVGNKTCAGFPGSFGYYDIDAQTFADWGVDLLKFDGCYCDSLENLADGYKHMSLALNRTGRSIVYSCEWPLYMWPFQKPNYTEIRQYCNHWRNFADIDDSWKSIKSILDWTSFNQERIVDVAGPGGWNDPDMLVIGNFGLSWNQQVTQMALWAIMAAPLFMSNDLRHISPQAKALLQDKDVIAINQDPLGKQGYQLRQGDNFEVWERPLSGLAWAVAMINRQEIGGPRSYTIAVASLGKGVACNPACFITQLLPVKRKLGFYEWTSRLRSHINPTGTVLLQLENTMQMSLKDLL
GAA inh: blocks human lysosomal alpha-glucosidase; purified human GAA, 4-MU-alpha-glucoside fluorescence; P10253; Potency, µM (top dose mostly 76.9 µM), actives largely listed as inhibitors; AID 1466; actives 0.005% (n = 200,000)
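qHTS format, compound range up to 77 uM. Human lysosomal enzyme at 4 nM, 400 uM 4-MU glucoside substrate, pH 5.0, 20 min room temperature; fluorescence after alkaline stop gives activity normalized to controls.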
Each line names hits and unclear results; the compound was inactive in the other large screens. Hits are enriched below; roughly 0.41% of the tested compounds scored in any of these assays. Calls come from the whole dose curve; as a rule, active = well fitted curve in the direction sought with a large enough effect; inconclusive = small, poorly fitted or top-dose-only effect, or another doubt; inactive = no such curve, though single readings can be large; an effect the other way counts as inactive or inconclusive.

CC[C@H](C)[C@H](NC(=O)[C@H](C)NC(=O)[C@H](Cc1cnc[nH]1)NC(=O)[C@@H]1CCCN1C(=O)CNC(=O)[C@H](CC(C)C)NC(=O)[C@H](CC(C)C)NC(=O)[C@H](Cc1ccc(O)cc1)NC(=O)CNC(=O)[C@H](C)NC(=O)[C@H](CO)NC(=O)[C@H](CC(N)=O)NC(=O)[C@H](CC(C)C)NC(=O)[C@@H](NC(=O)[C@H](Cc1c[nH]c2ccccc12)NC(=O)CN)[C@@H](C)O)C(=O)N[C@@H](CC(=O)O)C(=O)N[C@@H](CC(N)=O)C(=O)N[C@@H](Cc1cnc[nH]1)C(=O)N[C@@H](CCCNC(=N)N)C(=O)N[C@@H](CO)C(=O)N[C@@H](Cc1ccccc1)C(=O)N[C@@H](CO)C(=O)N[C@@H](CC(=O)O)C(=O)N[C@@H](CCCCN)C(=O)N[C@@H](Cc1cnc[nH]1)C(=O)NCC(=O)N[C@@H](CC(C)C)C(=O)N[C@H](C(N)=O)[C@@H](C)O	none (no result: GAA glycogen mod, GLA inh pH 4.5, GAA inh)
CC(=O)Nc1ccc(N/C=C/C(=O)C(C)(C)C)cc1	none
C=C1CC[C@H](O)C/C1=C/C=C1\CCC[C@]2(C)[C@@H]([C@H](C)CCCC(C)(C)O)CC[C@@H]12	none (no result: GAA glycogen mod, GAA inh)
COc1cccc(N2C(=O)CC(N3CCc4ccccc43)C2=O)c1 (stereo unspecified)	GAA glycogen mod 40µM
Cc1cc(NC2CCCCC2)nc(NCc2ccccc2)n1	N370S GC 18µM
COc1ccccc1Nc1c2c(nc3ccc(NC(=O)c4ccc(N(C)C)cc4)cc13)CCCC2	none (no result: aGal spleen mod, GAA spleen mod, N370S GC, GLA inh pH 4.5, GAA inh)
Nc1ccc(C(=O)C(=O)c2ccc(N)cc2)cc1	none (no result: GAA inh)
Cc1ccc(S(=O)(=O)NNc2ccccc2)cc1	GAA glycogen mod inconclusive (no result: N370S GC)
Nc1ccc(Nc2ccccc2)c(S(=O)(=O)O)c1	GAA glycogen mod 14µM
Cc1sc2nc(CN3CCN(c4ccc(O)cc4)CC3)[nH]c(=O)c2c1C	GAA glycogen mod 16µM (no result: GAA inh)
CC(=O)NNc1nc2ccccc2s1	GAA glycogen mod 8.9µM
CSCC[C@H](NC(=O)[C@H](CC(C)C)NC(=O)CNC(=O)[C@H](Cc1ccccc1)NC(=O)[C@H](Cc1ccccc1)NC(=O)[C@H](CCC(N)=O)NC(=O)[C@H](CCC(N)=O)NC(=O)[C@@H]1CCCN1C(=O)[C@H](CCCCN)NC(=O)[C@@H]1CCCN1C(=O)[C@@H](N)CCCN=C(N)N)C(N)=O	none (no result: GAA glycogen mod, GLA inh pH 4.5, GAA inh)
NCC(O)COc1cccc2ccccc12 (stereo unspecified)	none (no result: GAA glycogen mod, GLA inh pH 4.5, GAA inh)
CN1/C(=C\C(=O)COC(=O)c2ccc(O)c(O)c2)C(C)(C)c2ccccc21	GAA glycogen mod 10µM
CCOC(=O)Cc1csc(Nc2c(C)n(C)n(-c3ccccc3)c2=O)n1	GAA glycogen mod 10µM
Cc1nc(Nc2ccc(S(N)(=O)=O)cc2)sc1-c1ccccc1	none (no result: aGal spleen mod, GAA spleen mod, GLA inh pH 4.5, GAA inh)
OCCNc1nc(Nc2ccccc2)nc2ccccc12	none
Cc1ccc(C(=O)Nc2ccc3c(c2)OCO3)o1	none
Nc1nc(N2CCN(Cc3ccccc3)CC2)n[nH]1	GAA glycogen mod 5.6µM
COc1ccccc1-c1nnc2n1N=C(c1c(OC)cccc1OC)CS2	none (no result: GAA glycogen mod, GLA inh pH 4.5, GAA inh)
Nc1nc(-c2cccs2)c(NC(=O)c2ccccc2)s1	GAA glycogen mod 20µM
COc1cc(/C=C2/NC(=O)N(Cc3ccccc3F)C2=O)ccc1O	GAA glycogen mod 22µM
O=c1oc(-c2ccc(C(F)(F)F)cc2)nn1Cc1cc(Cl)ccc1O	none (no result: GAA glycogen mod, GLA inh pH 4.5, GAA inh)
Clc1ccc2nc(-c3ccccc3)c(CN3CCOCC3)n2c1	N370S GC 18µM
Cc1ccc(C)c(NNC(N)=S)c1	GAA glycogen mod 9.9µM
O=C1CC(c2ccc(O)c(O)c2)Oc2c1ccc(O)c2O (stereo unspecified)	GAA glycogen mod 11µM (no result: GAA inh)
OC1OC[C@H](O)[C@H](O)[C@H]1O (stereo partly specified)	none (no result: GAA glycogen mod, GLA inh pH 4.5, GAA inh)
Cc1ccc(OCCn2cc(/C(N)=N/O)c3ccccc32)cc1C	GAA glycogen mod 40µM, N370S GC inconclusive
O=C(Nc1ccc(Cl)c(Cl)c1)N(CCCN1CCOCC1)Cc1cccs1	N370S GC 13µM
CCOC(=O)c1sc(-c2ccc(Br)cc2)cc1N	none
Oc1ccc(/C=N/NC(=S)NCC2CCCO2)cc1 (stereo unspecified)	GAA glycogen mod 32µM (no result: N370S GC)
CCOc1ccccc1-c1nnc2n1N=C(c1cccc(OC)c1)CS2	none (no result: GAA glycogen mod, GLA inh pH 4.5, GAA inh)
COc1cc(C2C(C#N)=C(C)NC3=C2C(=O)CC(C)(C)C3)cc(OC)c1O (stereo unspecified)	GAA glycogen mod 12µM
NC(=O)N/N=C/c1coc2ccc(O)cc2c1=O	GAA glycogen mod 16µM
CC(C)c1cc(NC(=O)C(C)(C)C)cc(C(C)C)c1O	GAA glycogen mod 32µM
CCOc1ccc(NC(=O)CC2SC(=O)N(c3ccccc3)C2=O)cc1 (stereo unspecified)	GAA glycogen mod 20µM
Cc1ccc(Nc2ccc(N)cc2S(=O)(=O)O)cc1	GAA glycogen mod inconclusive
O=C(Oc1cccc2c(O)cccc12)c1ccccc1	GAA glycogen mod 28µM
C=CC1=C2C=C(C3CC3)N(Cc3ccccc3)C=C2C(=O)C(C)(OC(=O)c2ccco2)C1=O (stereo unspecified)	none (no result: GAA glycogen mod, GAA inh)
